High-throughput results deposited in PubChem by several laboratories.
Hits are enriched below; roughly 2.8% of the tested compounds scored in any of these assays.
PP1 counter: PP1-alpha phosphatase inhibitors, primary screen, counter-screen for PP5 inhibitor project, biochemical, fluorescence, OMFP substrate, single point | purified PP1alpha | 320,000 compounds, 0.9% hits | Serine/threonine-protein phosphatase PP1-alpha catalytic subunit (Homo sapiens), P62136 | AID 2235, 2010 | inhibition, % at 6.7 µM;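 active = inhibition above the mean inhibition of all tested compounds plus 3 SD, computed separately for each screening campaign, cut at about 15% in these data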
Target sequence (P62136 whole entry, looked up): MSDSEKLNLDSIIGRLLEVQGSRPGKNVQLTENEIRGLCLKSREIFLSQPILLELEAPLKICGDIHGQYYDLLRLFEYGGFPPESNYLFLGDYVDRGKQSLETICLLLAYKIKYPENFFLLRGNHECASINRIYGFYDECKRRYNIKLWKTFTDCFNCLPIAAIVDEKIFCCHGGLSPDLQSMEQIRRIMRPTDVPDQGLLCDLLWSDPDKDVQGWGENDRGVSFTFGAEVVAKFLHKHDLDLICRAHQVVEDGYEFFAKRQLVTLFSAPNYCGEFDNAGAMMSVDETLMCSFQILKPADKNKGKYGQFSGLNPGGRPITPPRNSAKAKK
Exocytosis inh: LAMP-1 surface exposure blockers, TALL-104 cells – cell-based, flow cytometry, MLPCN library, primary screen; 360,000 compounds, 0.66% hits; AID 651702, 2012; inhibition, % at 10 µM; TALL-104 LAMP-1 surface exposure; cells stimulated with thapsigargin and PMA;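 active = inhibition above about 55%, limit read from the data; inconclusive = no clear call, values can overlap the other calls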
PP5 inh: PP5 phosphatase inhibitors, primary screen, biochemical, fluorescence; Serine/threonine-protein phosphatase 5 (Homo sapiens), P53041; AID 1987, 2009; 320,000 compounds, 0.18% hits; purified PP5c, OMFP substrate fluorescence; inhibition, % at 6.7 µM;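 active = inhibition above the campaign's mean inhibition across all tested compounds plus 3 SD, cut at about 9.5% in these data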;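 also: 0% = DMSO only and 100% = 100 µM cantharidin control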
IDE cell activ: human IDE activators in live cells, primary screen, fluorescence polarization, HEK cells, FAbeta-B substrate | Insulin-degrading enzyme (Homo sapiens), P14735 | FAbeta-B cleavage; 0% vehicle, 100% cell-free pure enzyme wells | activation, % at 5.96 µM | 340,000 compounds, 0.073% hits;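 active = activation above the mean of all tested compounds plus 3 SD, set per screening campaign, cut at about 17% in these data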
IDE cell inh: human IDE inhibitors in live cells, primary screen, fluorescence polarization, HEK cells, FAbetaB substrate; AID 434962, 2010; Insulin-degrading enzyme (Homo sapiens), P14735; inhibition, % at 5.59 µM; FAbetaB cleavage; 320,000 compounds, 0.41% hits;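 active = percent inhibition above the average of all tested compounds plus 3 SD, set per screening campaign, cut at about 16% in these data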;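 also: IDE supplied by intact live HEK cells; FP after avidin binding of uncleaved biotin substrate so inhibition keeps polarization high; 0% = DMSO wells and 100% = 60 µM reference IDE inhibitor Ii1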
SKKanGAS inh: S. pyogenes SKKanGAS growth inhibitors in kanamycin, primary screen, streptokinase expression inhibitor project, SKKanGAS strain, BacTiter-Glo luminescence; 6 h; inhibition, % at 7.5 µM; 300,000 compounds, 1.3% hits;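 active = mean replicate score, as percent of positive control median, at least 50; inconclusive = mean below 50 but one replicate at or above 50; inactive = mean and every replicate below 50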;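 also: strain carries kanamycin resistance gene driven by streptokinase promoter and grows in 40 µg/ml kanamycin; loss of luminescence reflects streptokinase promoter inhibition or plain growth inhibition; 0% = median of DMSO wells and 100% = positive control at its reference dose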
PP5 conf: PP5 phosphatase inhibitors, confirmation, biochemical, fluorescence, human; inhibition, % at 6.7 µM; 460 compounds, 22% hits; Purified PP5, fluorogenic phosphatase substrate; shares compounds with PP5 inh; AID 2331, 2010; in the data active = inhibition above about 9.5%
PP1 inh counter: PP1 phosphatase inhibitors, counter-screen for PP5 inhibitor project, biochemical, fluorescence, triplicate; shares compounds with PP5 inh; PP1 enzyme, fluorescent phosphatase substrate; inhibition, % at 6.7 µM; 460 compounds, 4% hits; AID 2355, 2010; in the data active = inhibition above about 16%
Numbers without * were called inactive; ? = inconclusive; . = no result given.

SMILES	PP1 counter	Exocytosis inh	PP5 inh	IDE cell activ	IDE cell inh	SKKanGAS inh	PP5 conf	PP1 inh counter
Cc1ccc(C(=O)NC(=S)NNC(=O)COc2ccc([N+](=O)[O-])cc2)cc1	1	-3	4	-4	8	82*	.	.
COC(CNC(=O)c1ccc(CS(=O)(=O)c2ccccc2)o1)OC	1	-1	14*	3	2	-4	-3	-4
COC(=O)[C@]12CCCCC=C1N(Cc1cccc3ccccc13)C(=O)[C@H](CC(=O)NCCCN1CCCC1=O)C2	.	6	.	.	.	.	.	.
CSCc1cc(C(=O)NC2CC2)c(N)s1	.	2	.	.	.	.	.	.
CCn1c(NC(=O)c2ccco2)c(-c2ccccc2Cl)c(=O)c2ccccc21	-1	0	12*	4	3	-2	-8	-5
CCC(=O)N1CCN(c2cc3c(cc2F)c(=O)c(C(=O)O)cn3CC)CC1	1	-3	-1	4	-5	-1	.	.
Cc1cc2cc(CNC(=O)c3ccco3)ccc2n1C	9	-7	2	0	3	0	.	.
O=C(CNC(=O)c1cccc(Br)c1)N/N=C/c1cc(Br)cc(Br)c1O	7	3	3	2	4	?	.	.
Cc1ccc(C)c(S(=O)(=O)N2CCN(C(=O)[C@H](C)N3C(=O)C4CC=CCC4C3=O)CC2)c1 (stereo not given in full)	-5	-4	0	9	2	.	.	.
CC(C)OC(=O)CC(=O)CSc1nc(-c2ccc(F)cc2)cc(-c2ccccc2)c1C#N	6	-3	5	-4	1	-19	.	.
Cc1ccc(NC(=O)c2ccccc2F)cc1S(=O)(=O)N1CCCCCC1	-3	-3	11*	1	0	5	0	-1
CCCOC(=O)c1ccc(NC(=O)C2C3C=CC(O3)C2C(=O)O)cc1 (stereo not given)	1	-6	21*	1	-3	5	0	0
CC(C)(C)OC(=O)Nc1ccccc1-n1nnnc1C(C(=O)c1ccc(F)cc1)N1CCN(c2ccccn2)CC1 (stereo not given)	.	2	.	.	.	.	.	.
CCOC(=O)c1ccc(NC(=O)c2nc[nH]c2C(=O)NCC(=O)OC(C)(C)C)cc1	4	-2	6	1	1	9	.	.
Nc1c(C(=O)NCc2ccc3c(c2)OCO3)c2nc3ccccc3nc2n1CCCN1CCOCC1	4	12	9.7*	-2	10	8	13*	4
Nc1ncc(Br)cc1S(=O)(=O)Nc1cc(C(F)(F)F)cc(C(F)(F)F)c1	8	2	9.6*	4	3	64*	5	12
Oc1ccccc1/C=N/Nc1cc(N2CCCC2)nc(N2CCCC2)n1	8	22	14*	2	-2	16	44*	6
COc1ccc(Oc2ccc3c(C(F)(F)F)cc(C(F)(F)F)nc3n2)cc1	0	0	16*	3	4	-5	3	1
O=C(CS(=O)(=O)c1ccc(Cl)c(Cl)c1)Nc1ccccc1Cl	1	-1	11*	-2	0	-4	-4	-3
Oc1ccc(N=Cc2ccc(-c3cccs3)s2)cc1	3	16	11*	3	3	-3	0	-2
O=C(O)c1cc(N/N=C/c2ccncc2)ccc1Cl	-8	2	11*	1	1	-1	0	-2
CCOC(=O)[C@]12CCCC=C1N(CCC1=CCCCC1)C(=O)[C@H](CC(=O)NCC1CCCCC1)C2	.	6	.	.	.	.	.	.
COc1ccc(CCC(=O)Nc2nnc(C(C)(C)C)s2)cc1	0	-8	13*	2	-1	-2	0	-1
CCc1ccc(NC(=O)CCn2ccnc2C)cc1	-2	0	-1	0	3	-7	.	.
CCCN(CC(=O)Nc1ccc(F)c(F)c1F)C(=O)CCc1nc2ccccc2c(=O)[nH]1	-8	0	3	1	6	4	.	.
SMILES	PP1 counter	Exocytosis inh	PP5 inh	IDE cell activ	IDE cell inh	SKKanGAS inh	PP5 conf	PP1 inh counter
COCCn1c(N)c(S(=O)(=O)c2cccs2)c2nc3ccccc3nc21	-9	1	6	-3	6	-2	.	.
Cc1ccc(S(=O)(=O)N(CC(=O)N2CCN(c3ccc(F)cc3)CC2)C2CCCCC2)cc1	0	-1	10*	1	6	4	-4	-3
CC1(C(=O)NS(=O)(=O)c2ccc(Br)cc2)CCN1C(=O)C1(c2ccccc2)CC1 (stereo not given)	.	-3	.	.	.	.	.	.
Cc1ccc(-c2ccc(/C=N\n3cnnc3)o2)c(Br)c1	5	2	11*	-11	13	-1	-3	-2
C[C@@H]1CN([C@@H](C)CO)C(=O)CCCn2cc(nn2)CO[C@H]1CN(C)S(=O)(=O)c1ccccc1F	.	-1	.	.	.	.	.	.
COc1cc(C=O)ccc1OCCSc1ccc(Cl)cc1	0	-4	15*	-4	7	-4	-1	-1
CC(C)c1cc(Cn2c3ccccc3c(=O)n2C(C)Cn2cc(-c3ccccc3)nn2)on1 (stereo not given)	.	-3	.	.	.	.	.	.
CC1(c2nnc(Cc3ccccc3)o2)CC(c2ccc(Cl)cc2)=NO1 (stereo not given)	-2	7	0	4	4	10	.	.
O=[N+]([O-])c1cccc(S(=O)(=O)[N-]c2nc3ccccc3nc2-n2cc[n+](Cc3ccccc3)c2)c1	5	-6	13*	3	9	10	-2	2
COc1ccc(-c2[nH]c(-c3ccccc3)nc2SCC(=O)Nc2nccs2)cc1	3	-2	5	1	6	.	.	.
CC1CC(C)CN(C(=O)c2ccc3c(=O)n(Cc4ccc5c(c4)OCO5)c(=S)[nH]c3c2)C1 (stereo not given)	14	-1	11*	0	12	24	2	4
Cn1c(O)c(C2=c3ccccc3=NC2=O)[nH]c1=S	6	4	4	1	4	-24	.	.
CCc1nc2ccc(C(=O)NCCCn3ccnc3)cn2c1N(C)Cc1cc2ccccc2s1	.	39	.	.	.	.	.	.
O=C(c1ccc(C(F)(F)F)cc1)c1c[nH]c(C(=O)NCCCn2ccnc2)c1	-3	1	12*	0	4	1	-2	-3
O=C(O)C1C2C=CC(O2)C1C(=O)Nc1ccc2c(c1)OCCO2 (stereo not given)	7	.	15*	.	1	-1	1	10
CO/N=C(\CCC(=O)O)c1cccs1	-1	1	9.7*	6	0	-4	-6	-4
